According to the supplement of paper PMC6658780:
Where a name gives a salt, the structure may show the parent alone. ± gives the standard deviation of the averaged measurements.

These compounds were tested on Klebsiella pneumoniae NCTC-13439 (assay: percent growth inhibition of drug alone vs DMSO control; higher = more growth inhibition). Conditions: antibiotic (0.125x MIC): none (0.1% DMSO); 20 µM.
For `Cc1c(F)c(N2CCNC(C)C2)cc2c1c(=O)c(C(=O)O)cn2C1CC1` (stereo not drawn) [Grepafloxacin], the “percent growth inhibition of drug alone” value was 23.5 ± 9.9%. For `N=C(NCCCCCCNC(=N)NC(=N)Nc1ccc(Cl)cc1)NC(=N)Nc1ccc(Cl)cc1` [Chlorhexidine], the “percent growth inhibition of drug alone” value was 57.6 ± 4.2%. For `NC1CCN(c2nc3c(cc2F)c(=O)c(C(=O)O)cn3-c2ccc(F)cc2F)C1` (stereo not drawn) [Tosufloxacin hydrochloride], the “percent growth inhibition of drug alone” value was 99.38 ± 0.74%. For `Cc1nc2n(c(=O)c1CCN1CCC(c3noc4cc(F)ccc34)CC1)CCCC2` [Risperidone], the “percent growth inhibition of drug alone” value was -6.94 ± 7.8%. `NC(=O)N/N=C/c1ccc([N+](=O)[O-])o1` [Nitrofural] was tested, and the “percent growth inhibition of drug alone” value was 11.8 ± 8.7%. With `O=C(OCC(O)CO)c1ccccc1Nc1ccnc2cc(Cl)ccc12` (stereo not drawn) [Glafenine hydrochloride] the “percent growth inhibition of drug alone” value was 3.73 ± 17%. In the case of `CC(=O)CCCCn1c(=O)c2c(ncn2C)n(C)c1=O` [Pentoxifylline], the “percent growth inhibition of drug alone” value is reported as 2.73 ± 3.2%. In the case of `C#C[C@]1(OC(C)=O)CC[C@H]2[C@@H]3CCC4=CC(=NO)CC[C@@H]4[C@H]3CC[C@@]21CC` (mixture of isomers) [Norgestimate], the “percent growth inhibition of drug alone” value is reported as -14.2 ± 4.9%. In the case of `COc1ccc(OC)c(C(O)CNC(=O)CN)c1` (stereo not drawn) [Midodrine hydrochloride], the “percent growth inhibition of drug alone” value is reported as -4.02 ± 9.3%. In the case of `C[C@H](N)[C@H](O)c1cccc(O)c1` [Metaraminol bitartrate], the “percent growth inhibition of drug alone” value is reported as -0.507 ± 15%.

Each compound was assayed on Klebsiella pneumoniae KPC-119 (assay: percent growth inhibition of drug + antibiotic vs DMSO control; higher = more growth inhibition). Conditions: antibiotic (0.125x MIC): colistin; 7 µM.
`NCC[C@H](O)C(=O)N[C@@H]1C[C@H](N)[C@@H](O[C@H]2O[C@H](CN)[C@@H](O)[C@H](O)[C@H]2O)[C@H](O)[C@H]1O[C@H]1O[C@H](CO)[C@@H](O)[C@H](N)[C@H]1O` [Amikacin hydrate] showed a percent growth inhibition of 38.9 ± 2.6%. `COC(=O)N/N=C/c1c[n+]([O-])c2ccccc2[n+]1[O-]` [Carbadox] showed a percent growth inhibition of 34.1 ± 0.81%. `CC1CCc2cc(F)cc3c(=O)c(C(=O)O)cn1c23` (stereo not drawn) [Flumequine] was tested, and the percent growth inhibition was 88.42 ± 0.76%. In the case of `CO[C@@H]1[C@@H](OC(N)=O)[C@@H](O)[C@H](Oc2ccc3c(O)c(NC(=O)c4ccc(O)c(CC=C(C)C)c4)c(=O)oc3c2C)OC1(C)C` [Novobiocin sodium salt], the percent growth inhibition is reported as 34.1 ± 0.68%. In the case of `C=CC1=C(C(=O)O)N2C(=O)[C@@H](NC(=O)/C(=N\OCC(=O)O)c3csc(N)n3)[C@H]2SC1` [Cefixime], the percent growth inhibition is reported as 9.79 ± 12%. With `O=C1NCN(c2ccccc2)C12CCN(CCCC(c1ccc(F)cc1)c1ccc(F)cc1)CC2` [Fluspirilen] the percent growth inhibition was 4.99 ± 4%. `CS(=O)(=O)c1ccc([C@@H](O)[C@@H](CF)NC(=O)C(Cl)Cl)cc1` [Florfenicol] gave a percent growth inhibition of 97.49 ± 0.25%. `CC(=O)OCC(=O)[C@@]1(O)CC[C@H]2[C@@H]3CCC4=CC(=O)CC[C@]4(C)[C@@]3(F)[C@@H](O)C[C@@]21C` [Fludrocortisone acetate] showed a percent growth inhibition of 58.4 ± 10%. Work on `CC1COc2c(N3CCN(C)CC3)c(F)cc3c(=O)c(C(=O)O)cn1c23` (stereo not drawn) [Ofloxacin] yielded a percent growth inhibition of 98.02 ± 0.8%. With `CN(C)CCCN1c2ccccc2Sc2ccc(Cl)cc21` [Chlorpromazine hydrochloride] the percent growth inhibition was 41.9 ± 12%. `CCCCC(CC)CNC(=N)NC(=N)NCCCCCCNC(=N)NC(=N)NCC(CC)CCCC` (stereo not drawn) [Alexidine dihydrochloride] was tested, and the percent growth inhibition was 98.02 ± 0.96%. In the case of `CCn1cc(C(=O)O)c(=O)c2cc(F)c(N3CCNCC3)nc21` [Enoxacin], the percent growth inhibition is reported as 13.6 ± 6.1%. `CN(C(=O)CN(CCO)CC(=O)N(C)C(C)(C)Cc1ccccc1)C(C)(C)Cc1ccccc1` [Oxethazaine] showed a percent growth inhibition of 4.52 ± 0.46%.
